According to PubChem BioAssay (NCATS):
The source made the active and inactive calls. Calls follow the shape of the dose curve; as a rule, active = well fitted inhibition curve with a large enough effect; inconclusive = small, poorly fitted or top-dose-only effect; inactive = flat fitted curve, though single readings scatter.

Each compound was assayed on Nanoluciferase (engineered Oplophorus gracilirostris luciferase) (assay: Primary Nanoluciferase (NLuc) qHTS assay for identification of artifact compounds. (AID 1845222;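 also: 0% = DMSO and -100% = no enzyme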)). Settings: NLuc-conditioned medium, Nano-Glo luminescence, 5 min; series mostly up to 54.1 µM; activity, negative = inhibition: at the top concentration.
In short: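 Luminescence from secreted NLuc (filtered, 1:55-diluted S16 cell medium) read 5 min after Nano-Glo substrate; compounds preincubated 15 min, RT. Hill fits of inhibition normalized to DMSO and no-enzyme.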
`C=C[C@H]1[C@H](O[C@@H]2O[C@H](CO)[C@@H](O)[C@H](OC(=O)/C=C/c3ccc(O)c(OC)c3)[C@H]2O)OC=C2C(=O)OCC[C@]21O` was tested, and the “activity, negative = inhibition” value was -5.08% [at 25.7 µM] (inactive). In the case of `Cc1oc2nc3c(c(NC(=O)CN4CCCC4=O)c2c1C)CCCC3`, the “activity, negative = inhibition” value is reported as -5.13% (inactive). `C/C=C/C=C/C=C/C(=O)N(C)C(C(=O)NC(C)C(=O)N1CCCC1C(N)=O)C(C)C` (stereo not drawn) was tested, and the “activity, negative = inhibition” value was 3.05% [at 25.7 µM] (inactive). In the case of `CC1(C(=O)O)CC[C@]2(C(=O)OC3OC(CO)C(O)C(O)C3O)CC[C@]3(C)C(=CCC4[C@@]5(C)CC[C@H](OC6OCC(O)C(O)C6OC6OC(CO)C(O)C(O)C6O)C(C)(C)C5CC[C@]43C)C2C1` (stereo partly drawn), the activity, negative = inhibition is reported as 1.15% [at 11.6 µM] (inactive). For `CCc1nnc(NS(=O)(=O)c2ccc(NC(=S)NC(=O)/C=C/c3ccc(F)cc3)cc2)s1`, the “activity, negative = inhibition” value was -5.26% (inactive). For `COc1cc(/C=C/C(=O)O[C@@H]2C[C@](O)(C(=O)O)C[C@@H](O)[C@H]2O)ccc1O`, the “activity, negative = inhibition” value was 2.74% (inactive). With `C=C1Cc2c(Cl)cc3[nH]c4c5c3c2[C@@]2(O)[C@@H]1C[C@@H]2C(C)(C)O[C@H]5C1CC[C@@]2(O)[C@@]35O[C@@H]3[C@H]3OC(C)(C)[C@H]3O[C@H]5CC[C@]2(C)[C@@]41C` (stereo partly drawn) the “activity, negative = inhibition” value was -0.929% [at 25.7 µM] (inactive). With `C=C1CCC2C(C)(C)CC(O)CC2(C)C1CCC(C)CCOC(=O)CCC(=O)O` (stereo not drawn) the “activity, negative = inhibition” value was -2.56% [at 25.7 µM] (inactive). With `CC(O)C1CCC2C3CCC4CC(OC5OC(C(=O)O)C(O)C(O)C5O)CCC4(C)C3CCC12C` (stereo not drawn) the “activity, negative = inhibition” value was -18.6% (inactive). `C/C=C/C=C/C(O)=C1/C(=O)[C@]2(C)C(=O)[C@@](C)(O)[C@H]1[C@H]([C@@]1(C)OC(=O)C(C)=C1O)[C@H]2C(=O)CC/C=C/C` was tested, and the “activity, negative = inhibition” value was -1.2% [at 25.7 µM] (inactive). For `COc1c2ccoc2nc2c(OC)c(O[C@@H]3O[C@@H](C)[C@H](O)[C@@H](O[C@@H]4O[C@H](CO)[C@@H](O)[C@H](O)[C@H]4O)[C@H]3OC(C)=O)ccc12`, the “activity, negative = inhibition” value was 4.1% [at 25.7 µM] (inactive). `CC(=O)O[C@@H]1[C@H](O[C@@H]2OC[C@](O)(CO)[C@H]2O)[C@@H](O[C@@H]2O[C@@H](C)[C@H](O)[C@@H](O[C@@H]3O[C@H](CO)[C@@H](O)[C@H](O)[C@H]3O)[C@H]2O)[C@H](OC(=O)[C@]23CCC(C)(C)C[C@H]2C2=CCC4[C@@]5(C)C[C@H](O)[C@H](O[C@@H]6O[C@H](C(=O)O)[C@@H](O)[C@H](O)[C@H]6O)[C@@](C)(C(=O)O)C5CC[C@@]4(C)[C@]2(C)CC3)O[C@@H]1C` (stereo partly drawn) was tested, and the activity, negative = inhibition was 0% [at 11.6 µM] (inactive). For `CCc1cc(CC[C@]2(C3CCCC3)CC(O)=C(Cc3nc4nc(C)cc(C)n4n3)C(=O)O2)cc(CC)n1`, the “activity, negative = inhibition” value was 1.1% (inactive). `CCCCOc1nc(N)c2c(n1)N(Cc1cccc(CN3CCCC3)c1)CC(=O)N2` was tested, and the “activity, negative = inhibition” value was 1.9% (inactive). With `CCOc1ncc(S(=O)(=O)N2CCN(CC)CC2)cc1-c1nc2c(CC)n(CCOC)nc2c(=O)[nH]1` the “activity, negative = inhibition” value was 0% (inactive). `CC(C)[C@@H](C(=O)O)N1Cc2c(cc(O)c3c2O[C@]2(C3)[C@H](C)CCC3C(C)(C)[C@H](O)[C@H](O)C[C@@]32C)C1=O` (stereo partly drawn) was tested, and the “activity, negative = inhibition” value was 0.685% [at 25.7 µM] (inactive). With `C=C1CC[C@]2(C(=O)O[C@@H]3O[C@H](CO)[C@@H](O)[C@H](O)[C@H]3O)CC[C@]3(C)C(=CCC4[C@@]5(C)C[C@H](O)[C@@H](O[C@@H]6O[C@H](C(=O)O)[C@@H](O)[C@H](O)[C@H]6O)[C@](C)(C=O)C5CC[C@]43C)C2C1` (stereo partly drawn) the activity, negative = inhibition was 1.82% [at 11.6 µM] (inactive). In the case of `O=C(O)CC/C=C\C[C@H]1CO[C@@H](c2ccccc2Cl)O[C@H]1c1ccccc1O`, the “activity, negative = inhibition” value is reported as -9.82% (inactive). For `CCCCNc1nc(N)c2[nH]c(=O)n(Cc3ccc(OCCN(C)C)nc3)c2n1`, the “activity, negative = inhibition” value was 1.98% (inactive). For `C[C@@H]1O[C@@H](O[C@H]2[C@H](OC(=O)[C@]34CCC(C)(C)C[C@H]3C3=CCC5[C@@]6(C)C[C@@H](O)[C@@H](O[C@@H]7O[C@H](CO)[C@@H](O)[C@H](O)[C@H]7O)[C@@](C)(CO)C6[C@H](O)C[C@@]5(C)[C@]3(C)CC4)OC[C@H](O)[C@@H]2O)[C@H](O)[C@H](O[C@@H]2OC[C@](O)(CO)[C@H]2O)[C@H]1O[C@@H]1OC[C@@H](O)[C@H](O[C@H]2O[C@H](C)[C@@H](O)[C@H](O)[C@@H]2O)[C@H]1O` (stereo partly drawn), the activity, negative = inhibition was 0% [at 11.6 µM] (inactive). For `CCC(C)/C=C(C)/C=C/C1=CC2=C(Cl)C(=O)C(C)(OC(C)=O)C(=O)C2=CN1C(CC(=O)O)C(=O)O` (stereo not drawn), the “activity, negative = inhibition” value was -10.9% [at 25.7 µM] (inactive). `O=C(/C=C/C=C/c1ccc2c(c1)OCO2)N1CCCCC1` was tested, and the “activity, negative = inhibition” value was -12.6% (inactive). For `CC1OC(OC2C(OC3C(O[C@H]4CC[C@@]5(C)C(CC[C@]6(C)C5C(=O)CC5=C7CC(C)(C)CC(O)[C@]7(C)CC[C@]56C)C4(C)C)OC(C(=O)O)C(O)C3O)OCC(O)C2O)C(O)C(O)C1O` (stereo partly drawn), the activity, negative = inhibition was -10.9% [at 11.6 µM] (inactive).
